Results: the supplement of paper PMC6555819

Tests used:
Assay in all cases: PBM binding z-score (relative to random genomic background probes); higher = stronger binding; sequences stand for … in GC…GCGATTGACAGCGTAGAATGAAGG
[1] = test system: RARb homodimer (NR concentration 270 nM)
Method in brief: (§1)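 On custom Agilent 4×180K arrays, double-stranded probes with 34-nt variable regions carried direct-repeat seeds, single-nucleotide variants, half-site ablations or random human genomic background. Ligand-free nuclear receptor dimers were applied for 1 h, and binding was read with antibodies against each partner (one per run). Binding z-scores come from regression-normalized fluorescence, with the random background probes as reference.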

[2] = test system: RARg:RXRa (NR concentration 270 nM, RXRa partner concentration 90 nM)
Method in brief: as §1

[3] = test system: RARg homodimer (NR concentration 270 nM)
Method in brief: as §1

[4] = test system: RXRa DBDmut IVT, anti-RXR (DBD mutation: RXRa K156A/R161A, NR concentration 90 nM)
Method in brief: as §1

[5] = test system: THRa:RXRa (NR concentration 90 nM, RXRa partner concentration 90 nM)
Method in brief: as §1

[6] = test system: THRa homodimer (NR concentration 90 nM)
Method in brief: as §1

[7] = test system: VDR homodimer (NR concentration 270 nM)
Method in brief: as §1

[8] = test system: VDR:RXRa (NR concentration 270 nM, RXRa partner concentration 90 nM)
Method in brief: as §1

Row | Sequence | PBM binding z-score [1] | PBM binding z-score [2] | PBM binding z-score [3] | PBM binding z-score [4] | PBM binding z-score [5] | PBM binding z-score [6] | PBM binding z-score [7] | PBM binding z-score [8]
1 | CCTACTGGGCCACGAAAGGTCCTTGATTCAGTGA | 0.647 | 0.00978 | 0.301 | -0.311 | 0.686 | -0.289 | -0.692 | 
2 | CATACAGGGACAGCTAGGCCAGAGTAGGGACGGC | 0.286 | 0.368 | 0.718 | -0.689 | 0.703 | 0.148 | -0.709 | -0.582
3 | CTCGAAAGGGCGTGCTCAGGTGAGTATACCAAAC | 0.741 | 0.917 | 0.829 | 0.316 | 2.23 | 0.261 | -0.046 | 
4 | CGTCCAAGGTCAATGCTAGGCCAGTGAAAGCATT | 3.99 | 6.23 | 6.11 | 3.55 | 3.96 | 2.15 | 2.49 | 3.78
5 | CCTACTGTGCCATTCAGAGGTCATTGATCATATG | 4.39 | 4.2 | 2.75 | 1.79 | 3.38 | 2.43 | 3.56 | 
6 | CCTAGTTGGTCAGGAGGCCACACACCGGATATGA | 1.51 | 0.776 | 1.23 | -0.19 | 0.326 | 0.708 | 0.435 | 
7 | GATACACGGTCAAGGCCAGAGTACGCGTATTGAT | 1.73 | 1.54 | 2.53 | -0.0133 | 0.429 | -0.515 | 0.324 | 
8 | TTACCAAGGTTAAAGGTCGTTGATGCACGCCTTG | 3.04 | 5.05 | 3.09 | 1.88 | 3.63 | 0.88 | 2.29 | 4.55
9 | TCATATAGGTAAAAGGTCAAAGTCGGTGTGGTAA | 4.74 | 6.62 | 5.95 | 2.5 | 3.85 | 1.47 | 3.09 | 5.3
10 | CCTTACGGGTCAAGGTTGTAGCACGGGTGGTACG | 3.2 | 4.54 | 4.07 | 0.452 | 2.38 | 0.122 | 1.18 | 
11 | CGAACTAGGTCACCAGAACAGTGAAGAGGTTGGA | 3.14 | 4.44 | 5.22 | 1.11 | 2.87 | 0.853 | 0.565 | 
12 | ATATGCAGGTTATCGGGTCATTCAGTTTGCGCAT | 2.95 | 3.29 | 2.2 | 1.56 | 3.49 | 2.55 | 4 | 
13 | TCTCGGATGACACGAAAGGTCAGAGCTCGACATC | 4.3 | 4.19 | 3.99 | 1.08 | 2.79 | 0.526 | 0.594 | 2.94
14 | GCTCGGAGGACAAGGTCACAGCTTTGTCCGTAGA | 3.72 | 4.76 | 4.75 | 1.17 | 3.79 | 3.04 | 1.96 | 3.47
15 | TCTAGCTGGTCAAAGGTCACACACTCGAAATGCG | 5.13 | 7.3 | 6.69 | 1.15 | 3.88 | 1.36 | 1.86 | 
16 | ATATGTAGGTTAGCGTCATTCAGAAAGTAGGGAA | 0.285 | 0.435 | 0.62 | -0.0875 | 0.15 | -0.253 | 0.0488 | 0.0435
17 | CCTACTGGGCCATTCAGAGGTTATTGATCATATG | 1.19 | 1.1 | 0.495 | 0.368 | 0.915 | 0.14 | 0.749 | 
18 | ATCGAAAGGTCGAGTTGAGTATAGAGAAAGGGAA | 2.39 | 4.11 | 4.31 | 1.89 | 2.23 | -0.17 | 1 | 
19 | CCGACTGGGGCAAAGGTTACCATGCTCAGTACGA | 2.01 | 3.66 | 1.55 | -0.0654 | 1.74 | -0.38 | -0.359 | 
20 | GCTTACGGGTCAAAGGTTACAGCATGAATAGAAT | 3.57 | 7.1 | 5.1 | 2.74 | 3.93 | 0.157 | 1.75 | 
21 | CGTCCAACGTCAGCAGGTCAGTGAAAGCGACGTG | 1.92 | 0.905 | 1.54 | -0.094 | 0.784 | -0.139 | -0.585 | 
22 | CCCACTGGGCCATTCAGAGGTCATTGATCATATG | 4.3 | 4.48 | 3.31 | 0.382 | 3.43 | 1.52 | 3.25 | 
23 | CCTACTGGGCGACGAAAGGTCATTGATTCAGTGA | 4.11 | 4.14 | 3.31 | 0.216 | 3.13 | 0.124 | 1.38 | 
24 | CCTACGGGGCCAAGGTCATTGATCAGTCAAAGCA | 3.51 | 4.02 | 3.77 | 1.21 | 3.47 | 2.04 | 3.09 | 
25 | TCTTGTAGGTCAAAGGTTAAGAAAGCCGAAGCCT | 3.84 | 7.23 | 5.61 | 1.98 | 3.76 | 0.452 | 0.881 | 
26 | ATATGTGGGTTATCGGGTCATTCAGTTTGCGCAT | 3.15 | 2.99 | 2.07 | 1.99 | 3.45 | 3.41 | 4.15 | 
27 | TATTGTAGATCAAAGGTTAAGAAAGCCGAAGCCT | 1.38 | 2.06 | 1.28 | -0.592 | 1.37 | -0.344 | 0.214 | 
28 | CTTAGTTGGTCAAGGTCACACACGCTATAGGTAC | 4.53 | 4.9 | 5.2 | 2.05 | 4.43 | 4.65 | 3.96 | 
29 | CAAAGTAGGTCAAGAGGTCAAAGTCCGCTTCCCG | 5.78 | 8.31 | 7.92 | 2.89 | 4.21 | 1.84 | 4.84 | 
30 | ACTCGGAGGACAAATGTCAGAGCTACGCCAGTGA | 0.623 | 1.08 | 1.68 | 0.614 | 0.512 | -0.331 | -0.508 | 
